The supplement of paper PMC12282887
± gives the standard deviation of the averaged measurements.

Tests used:
Experiment in all cases: promoter activity interaction Z-score (Lux/OD deviation from empty-vector control); higher = stronger promoter induction by the compound
[1] = tested on: E. coli BW25113 acrABp lux reporter
Procedure, shortened: (§1)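 Wild-type E. coli BW25113 and three single-gene deletion strains, each carrying a low-copy luxCDABE promoter reporter, were grown at 37°C in 40 µl LB Lennox per well of a 384-well plate. Every compound was applied at four 1:2 dilutions in biological duplicates, and OD600 and luminescence were read every 30 min for 12 h. Integration covered 0–8 h for wild type and 1–9 h for deletion strains, and wells under 10% of the median growth value were removed. Scores are Z-transformed residuals of growth-normalised luminescence fitted against a control.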

[2] = tested on: E. coli BW25113 marRABp lux reporter
Procedure, shortened: as §1

[3] = tested on: E. coli BW25113 micFp lux reporter
Procedure, shortened: as §1

[4] = tested on: E. coli BW25113 ompFp lux reporter
Procedure, shortened: as §1

[5] = tested on: E. coli BW25113 robp lux reporter
Procedure, shortened: as §1

[6] = tested on: E. coli BW25113 soxSp lux reporter
Procedure, shortened: as §1

[7] = tested on: E. coli BW25113 tolCp lux reporter
Procedure, shortened: as §1

[8] = 13.7 µg/ml, genetic background: wild type
[9] = 13.7 µg/ml, genetic background: ΔmarA
[10] = 13.7 µg/ml, genetic background: Δrob
[11] = 13.7 µg/ml, genetic background: ΔsoxS
[12] = 27.5 µg/ml, genetic background: wild type
[13] = 27.5 µg/ml, genetic background: ΔmarA
[14] = 27.5 µg/ml, genetic background: Δrob
[15] = 27.5 µg/ml, genetic background: ΔsoxS
[16] = 54.9 µg/ml, genetic background: wild type
[17] = 54.9 µg/ml, genetic background: ΔmarA
[18] = 54.9 µg/ml, genetic background: Δrob
[19] = 54.9 µg/ml, genetic background: ΔsoxS
[20] = 109.8 µg/ml, genetic background: wild type
[21] = 109.8 µg/ml, genetic background: ΔmarA
[22] = 109.8 µg/ml, genetic background: Δrob
[23] = 109.8 µg/ml, genetic background: ΔsoxS

CNC[C@H](O)c1ccc(O)c(O)c1 [Adrenalin]
promoter activity interaction Z-score [1, 8]: -0.118 ± 0.26
promoter activity interaction Z-score [1, 9]: -0.4 ± 0.56
promoter activity interaction Z-score [1, 10]: 0.0418 ± 0.19
promoter activity interaction Z-score [1, 11]: -0.382 ± 0.4
promoter activity interaction Z-score [1, 12]: -0.0931 ± 0.1
promoter activity interaction Z-score [1, 13]: 0.531 ± 0.016
promoter activity interaction Z-score [1, 14]: -0.104 ± 0.11
promoter activity interaction Z-score [1, 15]: -0.043 ± 0.052
promoter activity interaction Z-score [1, 16]: -0.373 ± 0.29
promoter activity interaction Z-score [1, 17]: 0.688 ± 0.54
promoter activity interaction Z-score [1, 18]: -0.345 ± 0.12
promoter activity interaction Z-score [1, 19]: -0.566 ± 0.013
promoter activity interaction Z-score [1, 20]: -0.472 ± 0.26
promoter activity interaction Z-score [1, 21]: 0.342 ± 0.19
promoter activity interaction Z-score [1, 22]: 0.0555 ± 0.04
promoter activity interaction Z-score [1, 23]: 0.539 ± 0.12
promoter activity interaction Z-score [2, 8]: 0.121 ± 0.2
promoter activity interaction Z-score [2, 9]: -0.289 ± 0.22
promoter activity interaction Z-score [2, 10]: -0.0038 ± 0.073
promoter activity interaction Z-score [2, 11]: -0.111 ± 0.21
promoter activity interaction Z-score [2, 12]: 0.38 ± 0.26
promoter activity interaction Z-score [2, 13]: 0.173 ± 0.6
promoter activity interaction Z-score [2, 14]: 0.209 ± 0.28
promoter activity interaction Z-score [2, 15]: 0.0712 ± 0.22
promoter activity interaction Z-score [2, 16]: -0.365 ± 0.31
promoter activity interaction Z-score [2, 17]: -0.424 ± 0.13
promoter activity interaction Z-score [2, 18]: -0.339 ± 0.43
promoter activity interaction Z-score [2, 19]: -0.285 ± 0.12
promoter activity interaction Z-score [2, 20]: -0.142 ± 0.4
promoter activity interaction Z-score [2, 21]: -0.43 ± 0.15
promoter activity interaction Z-score [2, 22]: 0.0375 ± 0.16
promoter activity interaction Z-score [2, 23]: 0.218 ± 0.26
promoter activity interaction Z-score [3, 8]: -0.11 ± 0.0085
promoter activity interaction Z-score [3, 9]: -0.0104 ± 0.018
promoter activity interaction Z-score [3, 10]: 0.263 ± 0.12
promoter activity interaction Z-score [3, 11]: -0.351 ± 0.072
promoter activity interaction Z-score [3, 12]: -0.259 ± 0.091
promoter activity interaction Z-score [3, 13]: -0.0735 ± 0.14
promoter activity interaction Z-score [3, 14]: 0.173 ± 0.31
promoter activity interaction Z-score [3, 15]: 0.192 ± 0.11
promoter activity interaction Z-score [3, 16]: -0.122 ± 0.19
promoter activity interaction Z-score [3, 17]: 0.0635 ± 0.093
promoter activity interaction Z-score [3, 18]: 0.189 ± 0.21
promoter activity interaction Z-score [3, 19]: -0.508 ± 0.077
promoter activity interaction Z-score [3, 20]: -0.426 ± 0.33
promoter activity interaction Z-score [3, 21]: -0.136 ± 0.074
promoter activity interaction Z-score [3, 22]: 0.0853 ± 0.074
promoter activity interaction Z-score [3, 23]: -0.142 ± 0.14
promoter activity interaction Z-score [4, 8]: 0.379 ± 0.018
promoter activity interaction Z-score [4, 9]: -0.309 ± 0.22
promoter activity interaction Z-score [4, 10]: -0.171 ± 0.37
promoter activity interaction Z-score [4, 11]: -0.679 ± 0.25
promoter activity interaction Z-score [4, 12]: 0.362 ± 0.017
promoter activity interaction Z-score [4, 13]: 0.00142 ± 0.52
promoter activity interaction Z-score [4, 14]: -0.0408 ± 0.55
promoter activity interaction Z-score [4, 15]: -0.0291 ± 0.36
promoter activity interaction Z-score [4, 16]: -0.597 ± 0.18
promoter activity interaction Z-score [4, 17]: 0.175 ± 0.27
promoter activity interaction Z-score [4, 18]: -1.07 ± 0.55
promoter activity interaction Z-score [4, 19]: -0.961 ± 0.21
promoter activity interaction Z-score [4, 20]: -0.0147 ± 0.25
promoter activity interaction Z-score [4, 21]: -0.377 ± 0.44
promoter activity interaction Z-score [4, 22]: -0.876 ± 1.6
promoter activity interaction Z-score [4, 23]: -0.239 ± 0.22
promoter activity interaction Z-score [5, 8]: -0.189 ± 0.26
promoter activity interaction Z-score [5, 9]: -0.738 ± 0.13
promoter activity interaction Z-score [5, 10]: -0.362 ± 0.49
promoter activity interaction Z-score [5, 11]: -0.567 ± 0.17
promoter activity interaction Z-score [5, 12]: 0.83 ± 0.5
promoter activity interaction Z-score [5, 13]: -0.178 ± 0.0036
promoter activity interaction Z-score [5, 14]: -0.489 ± 0.6
promoter activity interaction Z-score [5, 15]: -0.00139 ± 0.12
promoter activity interaction Z-score [5, 16]: -0.414 ± 0.15
promoter activity interaction Z-score [5, 17]: -0.097 ± 0.33
promoter activity interaction Z-score [5, 18]: -0.505 ± 1.8
promoter activity interaction Z-score [5, 19]: -0.645 ± 0.021
promoter activity interaction Z-score [5, 20]: -0.53 ± 0.61
promoter activity interaction Z-score [5, 21]: -0.598 ± 0.62
promoter activity interaction Z-score [5, 22]: -1.48 ± 0.78
promoter activity interaction Z-score [5, 23]: -1.95 ± 0.2
promoter activity interaction Z-score [6, 8]: 0.381 ± 0.43
promoter activity interaction Z-score [6, 9]: 0.0748 ± 0.12
promoter activity interaction Z-score [6, 10]: 0.425 ± 0.29
promoter activity interaction Z-score [6, 11]: -0.181 ± 0.096
promoter activity interaction Z-score [6, 12]: 0.23 ± 0.19
promoter activity interaction Z-score [6, 13]: 0.131 ± 0.16
promoter activity interaction Z-score [6, 14]: 0.208 ± 0.28
promoter activity interaction Z-score [6, 15]: 0.264 ± 0.64
promoter activity interaction Z-score [6, 16]: 0.0152 ± 0.17
promoter activity interaction Z-score [6, 17]: -0.0453 ± 0.22
promoter activity interaction Z-score [6, 18]: 0.121 ± 0.0073
promoter activity interaction Z-score [6, 19]: -0.333 ± 0.19
promoter activity interaction Z-score [6, 20]: -0.143 ± 0.091
promoter activity interaction Z-score [6, 21]: -0.248 ± 0.045
promoter activity interaction Z-score [6, 22]: 0.0524 ± 0.1
promoter activity interaction Z-score [6, 23]: 0.0254 ± 0.36
promoter activity interaction Z-score [7, 8]: -0.595 ± 0.65
promoter activity interaction Z-score [7, 9]: -0.333 ± 0.39
promoter activity interaction Z-score [7, 10]: 0.343 ± 0.15
promoter activity interaction Z-score [7, 11]: -0.571 ± 0.34
promoter activity interaction Z-score [7, 12]: -0.0385 ± 0.61
promoter activity interaction Z-score [7, 13]: -0.394 ± 0.82
promoter activity interaction Z-score [7, 14]: -0.578 ± 0.57
promoter activity interaction Z-score [7, 15]: 1.04 ± 1.6
promoter activity interaction Z-score [7, 16]: -0.749 ± 0.67
promoter activity interaction Z-score [7, 17]: 0.176 ± 0.046
promoter activity interaction Z-score [7, 18]: -0.0706 ± 0.3
promoter activity interaction Z-score [7, 19]: 0.0714 ± 0.89
promoter activity interaction Z-score [7, 20]: -0.414 ± 0.029
promoter activity interaction Z-score [7, 21]: -0.30805 ± 0.0003
promoter activity interaction Z-score [7, 22]: -0.0487 ± 0.27
promoter activity interaction Z-score [7, 23]: -0.39 ± 1.4
